About 870 (72%) of roughly 1,200 compounds were called active. Not shown: some 3% with an inconclusive outcome.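 The calls were made as follows: active = every test run fits a falling curve whose half-maximal concentration is at most twice the top valid dose; inconclusive = runs disagree, or flat 30 to 70% inhibition, or poor fit; inactive = every run inactive: flat, rising or weaker potency.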 So high a share suggests a set chosen from earlier hits. Only a sample is shown. Results with a measured potency or affinity are listed apart.
Assay: blockers of HIV-1 ZM109 envelope-driven cell-cell fusion – HeLa effector, CEM target cells, luciferase, cherry-pick, dose response (AID 652058)
Conditions: HeLa Env/CEM cell fusion, 16-24 h; series mostly up to 35 µM

Row | Compound | activity change, negative = inhibition
1 | CC(C)C#Cc1ccc2c(c1)O[C@@H](CN(C)C(=O)C1CCCCC1)[C@H](C)CN([C@H](C)CO)S2(=O)=O | inactive
2 | COc1ccc(-c2ccc3c(c2)[C@@H]2[C@@H](CCN2C(=O)NC2CCCC2)[C@H](CO)N3C)cc1 | inactive
3 | N#CCSc1nnc(-c2sc3ccccc3c2Cl)o1 | inactive
4 | C[C@@H]1CN([C@H](C)CO)S(=O)(=O)c2ccc(-c3ccccc3)cc2O[C@@H]1CN(C)Cc1ccccc1 | inactive
5 | CCOc1ccc(NC2c3ccccc3C(=O)N2Cc2ccco2)cc1 (centres undefined) | inactive
6 | Cc1ccc(S(=O)(=O)N(C)C[C@H]2Oc3ccc(NC(=O)Nc4cccc5ccccc45)cc3C(=O)N([C@H](C)CO)C[C@@H]2C)cc1 | inactive
7 | C[C@@H]1CN([C@H](C)CO)C(=O)c2cc(NC(=O)Nc3ccccc3)ccc2O[C@@H]1CN(C)S(=O)(=O)c1ccccc1 | inactive
8 | COc1ccccc1C#Cc1ccc([C@H]2[C@H](C#N)N(C(=O)C3CCCC3)[C@H]2CO)cc1 | inactive
9 | CCCCS(=O)(=O)N1CCN(C(=O)C(=O)c2cccc(C(F)(F)F)c2)CC1 | inactive
10 | COc1ccc(C)cc1NC(=O)CCNS(=O)(=O)c1ccc2c(c1)CC(C)N2C(C)=O (centres undefined) | inactive
11 | COc1ccc(NC(=O)C(=O)NCC2CCCN2S(=O)(=O)c2cccs2)cc1 (centres undefined) | inactive
12 | O=C(Nc1ccc(C(=O)OC2CCCCC2)cc1)c1ccncc1 | inactive
13 | Cc1cccc(/C=N\Nc2cn[nH]c(=O)c2Cl)c1 | inactive
14 | COc1ccc(NC(=O)CN2CCC(C(N)=O)(N3CCCCC3)CC2)cc1 | inactive
15 | COc1ccc(-c2cn(CC[C@H]3CC[C@H](NS(=O)(=O)c4ccccc4C)[C@H](CO)O3)nn2)cc1 | inactive
16 | O=C(Nc1cccc(F)c1)N[C@@H]1CC[C@H](CCNS(=O)(=O)c2cccc(Cl)c2)O[C@@H]1CO | inactive
17 | O=C(CCN1CCCCC1)N[C@@H]1CC[C@@H](CCn2cc(-c3ccccc3)nn2)O[C@@H]1CO | inactive
18 | CN(C)Cc1cn(CC[C@@H]2CC[C@H](N)[C@H](CO)O2)nn1 | inactive
19 | O=C(Cc1ccncc1)N[C@H]1CC[C@@H](CCn2cc(-c3ccccc3F)nn2)O[C@@H]1CO | inactive
20 | O=C(Nc1cccc(F)c1)N[C@H]1CC[C@@H](CCNS(=O)(=O)c2cccc(Cl)c2)O[C@H]1CO | inactive
21 | COc1ccc(-c2c(C)nn3c(C(F)(F)F)cc(C)nc23)cc1 | inactive
22 | CCCNC(=O)C[C@@H]1C[C@H]2c3cc(NC(=O)c4cccnc4)ccc3O[C@H]2[C@H](CO)O1 | inactive
23 | Cc1cccc(C)c1N(CC(O)Cn1c2ccccc2c2ccccc21)S(C)(=O)=O (centres undefined) | inactive

Row | Compound | activity change, negative = inhibition
24 | CCNC(=O)C[C@@H]1CC[C@@H]2[C@H](COC[C@@H](O)CN2C(=O)c2ccccn2)O1 | inactive
25 | O=C(Nc1nc(-c2ccc3c(c2)OCO3)cs1)c1ccncc1 | inactive
26 | CS(=O)(=O)N1CCc2cc(-c3csc(NC(=O)Cc4cccs4)n3)ccc21 | inactive
27 | CCOC(=O)[C@@H]1[C@H]2COc3cc(OC)ccc3[C@H]2N2C(=O)N(c3cccc(F)c3)C(=O)[C@@]12C | inactive
28 | O=C(C[C@@H]1C[C@@H]2c3cc(NS(=O)(=O)c4ccc(F)cc4)ccc3O[C@@H]2[C@H](CO)O1)NCc1ccccc1F | inactive
29 | COc1ccccc1CNC(=O)C[C@H]1C[C@@H]2c3cc(NC(=O)c4cccnc4)ccc3O[C@@H]2[C@@H](CO)O1 | inactive
30 | O=C(C[C@@H]1C[C@@H]2c3cc(NC(=O)c4ccc5c(c4)OCO5)ccc3O[C@@H]2[C@@H](CO)O1)NCc1ccc(Oc2ccccc2)cc1 | inactive
31 | O=C(C[C@@H]1C[C@@H]2c3cc(NC(=O)Nc4ccccc4)ccc3O[C@@H]2[C@@H](CO)O1)NCc1ccccc1 | inactive
32 | COC(=O)Cn1cnc2c(Cl)nc(F)nc21 | inactive
33 | O=C(C[C@H]1C[C@H]2c3cc(NC(=O)C4CCC4)ccc3O[C@H]2[C@@H](CO)O1)NCc1ccc2c(c1)OCO2 | inactive
34 | CN(C)C(=O)C[C@@H]1C[C@@H]2c3cc(NS(=O)(=O)c4ccc(F)cc4)ccc3O[C@@H]2[C@@H](CO)O1 | inactive
35 | CN(C)C(=O)C[C@@H]1C[C@H]2c3cc(NS(=O)(=O)c4ccc(F)cc4)ccc3O[C@H]2[C@H](CO)O1 | inactive
36 | O=C(C[C@H]1C[C@@H]2c3cc(NC(=O)C4CCOCC4)ccc3O[C@@H]2[C@H](CO)O1)NCc1ccccc1 | inactive
37 | CCCNC(=O)C[C@@H]1C[C@@H]2c3cc(NC(=O)Cc4ccncc4)ccc3O[C@@H]2[C@H](CO)O1 | inactive
38 | CCCNC(=O)C[C@@H]1C[C@@H]2c3cc(NC(=O)CN(C)C)ccc3O[C@@H]2[C@H](CO)O1 | inactive
39 | O=C(C[C@@H]1C[C@H]2c3cc(NC(=O)C4CCC4)ccc3O[C@H]2[C@H](CO)O1)NCC(F)(F)F | inactive
40 | CC(=O)OC1c2ccccc2C(=O)N1c1ccccc1C (centres undefined) | inactive
41 | O=C(COC(=O)c1cccc(S(=O)(=O)N2CCOCC2)c1)NCc1ccccc1 | inactive
42 | Cc1ccc(S(=O)(=O)N(C)c2ccc(C(=O)N3CCN(Cc4ccc5c(c4)OCO5)CC3)cc2)cc1 | inactive
43 | c1ccc(CSc2nnc([C@@H]3CCCN3)o2)cc1 | inactive
44 | Cc1nnc(SC(=O)N2c3ccccc3Sc3ccccc32)s1 | inactive
45 | Cc1ccccc1-n1c(=O)c2ccccc2n2cnnc12 | inactive
46 | O=c1c2ccccc2nnn1CSc1nnc(COc2ccc(Cl)cc2)n1Cc1ccco1 | inactive

Row | Compound | activity change, negative = inhibition
47 | O=C(CNC(=O)c1cccc(-n2cccc2)c1)Nc1ccccc1Br | inactive
48 | COc1cccc(S(=O)(=O)N[C@H]2CC[C@@H](CCN)O[C@@H]2CO)c1 | inactive
49 | Cc1ccc(S(=O)(=O)N[C@@H]2CC[C@H](CCNC(=O)c3ccccc3F)O[C@H]2CO)cc1 | inactive
50 | COc1ccccc1S(=O)(=O)N[C@H]1CC[C@H](CC(=O)N2CCN(C)CC2)O[C@H]1CO | inactive
51 | O=C(NCC[C@@H]1CC[C@@H](NS(=O)(=O)c2ccccc2F)[C@@H](CO)O1)c1ccc(F)cc1 | inactive
52 | COc1cc(-c2cc(OC)c(O)c(OC)c2)cc(OC)c1O | inactive
53 | Cc1ccc(C2Oc3ccccc3C3=C2C(c2cccs2)n2ncnc2N3)cc1 (centres undefined) | inactive
54 | O=C(NCCCN1CCc2ccccc2C1)Nc1ccc(Cl)cc1 | inactive
55 | O=C(CN1CCCN(Cc2ccc(F)cc2Cl)C1=O)NC1CCCCCCC1 | inactive
56 | CCN(CC)S(=O)(=O)c1cccc(S(=O)(=O)c2cccc(S(=O)(=O)N(CC)CC)c2)c1 | inactive
57 | CS(=O)(=O)N(Cc1ccc(Cl)cc1)c1ccc(C(=O)NCCC2=CCCCC2)cc1 | inactive
58 | CCCNC(=O)C[C@H]1C[C@H]2c3cc(NC(=O)Cc4ccncc4)ccc3O[C@H]2[C@H](CO)O1 | inactive
59 | COc1ccc2c3c([nH]c2c1)[C@H](CO)N(C(=O)Nc1cccc(F)c1)CC31CCN(S(=O)(=O)c2ccccc2)CC1 | inactive
60 | CCCCOc1ccc(S(=O)(=O)Nc2cccnc2)cc1 | inactive
61 | COc1ccc(S(=O)(=O)N[C@@H]2CC[C@@H](CC(=O)NCCc3ccncc3)O[C@@H]2CO)cc1 | inactive
62 | CC(=O)c1ccc(S(=O)(=O)N2CCN(c3nc4c(C)c(C)ccc4cc3C#N)CC2)cc1 | inactive
63 | O=C(Nc1nc2ccccc2[nH]1)c1ccccc1F | inactive
64 | Cc1ccc(NC(=O)c2ccc(OCC3CCCO3)cc2)cc1Cl (centres undefined) | inactive
65 | Cn1c(CN2CCCCC2)nc2cc(NC(=O)c3ccc(Cl)cc3)ccc21 | inactive
66 | O=C(COc1ccc(-n2cnnn2)cc1)Nc1ccc(F)c(F)c1 | inactive
67 | Cc1ccc(NC(=O)c2ccc(CN3CCc4ccccc4C3)cc2)cc1 | inactive
68 | O=C(Nc1ccc(Cl)cc1)Nc1cccc(C(=O)O)c1 | inactive
69 | COC(=O)[C@H](Cc1ccccc1)NC(=O)Cn1cnc(C(=O)Nc2ccc(C)c(C)c2)n1 | inactive
